# Results published in the supplement of paper PMC4466140.
# Columns and labels:
# Experiment in all cases: SPOT peptide array binding signal intensity (averaged, normalized) (arbitrary units (background-subtracted, floor 0; scale differs between SH3 domains)); higher = stronger binding of the SH3 domain to the peptide
# AgAbp1 = molecular target: AgAbp1
# How it was run: (§1)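 Four yeast species supplied the SH3 domains, which were expressed as GST fusions in E. coli BL21(DE3) and purified on glutathione Sepharose. Incubation with cellulose membranes carrying synthetic 15-mer peptides, cysteines exchanged for serines, ran overnight at 4°C at 10 μg/ml in TBS-based blocking buffer. Binding signal is reported as normalized, background-subtracted spot intensity averaged over replicates, in arbitrary units not shared between domains.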
# AgBbc1 = molecular target: AgBbc1
# How it was run: as §1
# AgBem1-D1 = molecular target: AgBem1-D1
# How it was run: as §1
# AgBzz1-D1 = molecular target: AgBzz1-D1
# How it was run: as §1
# AgBzz1-D2 = molecular target: AgBzz1-D2
# How it was run: as §1
# AgCyk3 = molecular target: AgCyk3
# How it was run: as §1
# AgFus1 = molecular target: AgFus1
# How it was run: as §1
# AgHof1 = molecular target: AgHof1
# How it was run: as §1
# AgHse1 = molecular target: AgHse1
# How it was run: as §1
# AgLsb1 = molecular target: AgLsb1
# How it was run: as §1
# AgLsb4 = molecular target: AgLsb4
# How it was run: as §1
# AgMyo5 = molecular target: AgMyo5
# How it was run: as §1
# AgNbp2 = molecular target: AgNbp2
# How it was run: as §1
# AgRvs167 = molecular target: AgRvs167
# How it was run: as §1
# AgSho1 = molecular target: AgSho1
# How it was run: as §1
# AgSla1-D1-D2 = molecular target: AgSla1-D1-D2
# How it was run: as §1
# AgSla1-D3 = molecular target: AgSla1-D3
# How it was run: as §1
# CaAbp1-D1 = molecular target: CaAbp1-D1
# How it was run: as §1
# CaAbp1-D2 = molecular target: CaAbp1-D2
# How it was run: as §1
# CaBbc1 = molecular target: CaBbc1
# How it was run: as §1
# CaBem1-D1 = molecular target: CaBem1-D1
# How it was run: as §1
# CaBzz1-D1 = molecular target: CaBzz1-D1
# How it was run: as §1
# CaBzz1-D2 = molecular target: CaBzz1-D2
# How it was run: as §1
# CaCyk3 = molecular target: CaCyk3
# How it was run: as §1
# CaFus1 = molecular target: CaFus1
# How it was run: as §1
# CaHof1 = molecular target: CaHof1
# How it was run: as §1
# CaHse1 = molecular target: CaHse1
# How it was run: as §1
# CaLsb1 = molecular target: CaLsb1
# How it was run: as §1
# CaLsb4 = molecular target: CaLsb4
# How it was run: as §1
# CaMyo5 = molecular target: CaMyo5
# How it was run: as §1
# CaNbp2 = molecular target: CaNbp2
# How it was run: as §1
# CaRvs167 = molecular target: CaRvs167
# How it was run: as §1
# CaRvs167-3 = molecular target: CaRvs167-3
# How it was run: as §1
# CaSho1 = molecular target: CaSho1
# How it was run: as §1
# CaSla1-D1-D2 = molecular target: CaSla1-D1-D2
# How it was run: as §1
# CaSla1-D3 = molecular target: CaSla1-D3
# How it was run: as §1
# ScAbp1 = molecular target: ScAbp1
# How it was run: as §1
# ScBbc1 = molecular target: ScBbc1
# How it was run: as §1
# ScBem1-D1 = molecular target: ScBem1-D1
# How it was run: as §1
# ScBzz1-D1 = molecular target: ScBzz1-D1
# How it was run: as §1
# ScBzz1-D2 = molecular target: ScBzz1-D2
# How it was run: as §1
# ScCyk3 = molecular target: ScCyk3
# How it was run: as §1
# ScFus1 = molecular target: ScFus1
# How it was run: as §1
# ScHof1 = molecular target: ScHof1
# How it was run: as §1
# ScHse1 = molecular target: ScHse1
# How it was run: as §1
# ScLsb1 = molecular target: ScLsb1
# How it was run: as §1
# ScLsb2 = molecular target: ScLsb2
# How it was run: as §1
# ScLsb3 = molecular target: ScLsb3
# How it was run: as §1
# ScLsb4 = molecular target: ScLsb4
# How it was run: as §1
# ScMyo3 = molecular target: ScMyo3
# How it was run: as §1
# ScMyo5 = molecular target: ScMyo5
# How it was run: as §1
# ScNbp2 = molecular target: ScNbp2
# How it was run: as §1
# ScPex13 = molecular target: ScPex13
# How it was run: as §1
# ScRvs167 = molecular target: ScRvs167
# How it was run: as §1
# ScSho1 = molecular target: ScSho1
# How it was run: as §1
# ScSla1-D1-D2 = molecular target: ScSla1-D1-D2
# How it was run: as §1
# ScSla1-D3 = molecular target: ScSla1-D3
# How it was run: as §1
# SpAbp1-D1 = molecular target: SpAbp1-D1
# How it was run: as §1
# SpBbc1 = molecular target: SpBbc1
# How it was run: as §1
# SpBzz1-D1 = molecular target: SpBzz1-D1
# How it was run: as §1
# SpBzz1-D2 = molecular target: SpBzz1-D2
# How it was run: as §1
# SpCyk3 = molecular target: SpCyk3
# How it was run: as §1
# SpHof1 = molecular target: SpHof1
# How it was run: as §1
# SpHof1-2 = molecular target: SpHof1-2
# How it was run: as §1
# SpHof1-3 = molecular target: SpHof1-3
# How it was run: as §1
# SpHse1 = molecular target: SpHse1
# How it was run: as §1
# SpLsb1 = molecular target: SpLsb1
# How it was run: as §1
# SpLsb4 = molecular target: SpLsb4
# How it was run: as §1
# SpMyo1 = molecular target: SpMyo1
# How it was run: as §1
# SpNbp2 = molecular target: SpNbp2
# How it was run: as §1
# SpPex13 = molecular target: SpPex13
# How it was run: as §1
# SpRvs167 = molecular target: SpRvs167
# How it was run: as §1
# SpSla1-D1-D2 = molecular target: SpSla1-D1-D2
# How it was run: as §1
# SpSla1-D3 = molecular target: SpSla1-D3
# How it was run: as §1
binder,measurement,setting,value
ALRRRLPVTRSKINW,SPOT peptide array binding signal intensity,AgAbp1,348
same,SPOT peptide array binding signal intensity,AgBbc1,122
same,SPOT peptide array binding signal intensity,AgBem1-D1,140
same,SPOT peptide array binding signal intensity,AgBzz1-D1,43
same,SPOT peptide array binding signal intensity,AgBzz1-D2,60
same,SPOT peptide array binding signal intensity,AgCyk3,9.5
same,SPOT peptide array binding signal intensity,AgFus1,583
same,SPOT peptide array binding signal intensity,AgHof1,71.8
same,SPOT peptide array binding signal intensity,AgHse1,1170
same,SPOT peptide array binding signal intensity,AgLsb1,9.75
same,SPOT peptide array binding signal intensity,AgLsb4,189
same,SPOT peptide array binding signal intensity,AgMyo5,≤ 0
same,SPOT peptide array binding signal intensity,AgNbp2,346
same,SPOT peptide array binding signal intensity,AgRvs167,19.5
same,SPOT peptide array binding signal intensity,AgSho1,79
same,SPOT peptide array binding signal intensity,AgSla1-D1-D2,840
same,SPOT peptide array binding signal intensity,AgSla1-D3,5.5
same,SPOT peptide array binding signal intensity,CaAbp1-D1,1340
same,SPOT peptide array binding signal intensity,CaAbp1-D2,526
same,SPOT peptide array binding signal intensity,CaBbc1,302
same,SPOT peptide array binding signal intensity,CaBem1-D1,35
same,SPOT peptide array binding signal intensity,CaBzz1-D1,104
same,SPOT peptide array binding signal intensity,CaBzz1-D2,151
same,SPOT peptide array binding signal intensity,CaCyk3,53.5
same,SPOT peptide array binding signal intensity,CaFus1,1200
same,SPOT peptide array binding signal intensity,CaHof1,1
same,SPOT peptide array binding signal intensity,CaHse1,60
same,SPOT peptide array binding signal intensity,CaLsb1,1.5
same,SPOT peptide array binding signal intensity,CaLsb4,195
same,SPOT peptide array binding signal intensity,CaMyo5,5.5
same,SPOT peptide array binding signal intensity,CaNbp2,712
same,SPOT peptide array binding signal intensity,CaRvs167,48.5
same,SPOT peptide array binding signal intensity,CaRvs167-3,197
same,SPOT peptide array binding signal intensity,CaSho1,1180
same,SPOT peptide array binding signal intensity,CaSla1-D1-D2,491
same,SPOT peptide array binding signal intensity,CaSla1-D3,11.5
same,SPOT peptide array binding signal intensity,ScAbp1,59
same,SPOT peptide array binding signal intensity,ScBbc1,45.5
same,SPOT peptide array binding signal intensity,ScBem1-D1,20
same,SPOT peptide array binding signal intensity,ScBzz1-D1,23
same,SPOT peptide array binding signal intensity,ScBzz1-D2,27
same,SPOT peptide array binding signal intensity,ScCyk3,160
same,SPOT peptide array binding signal intensity,ScFus1,784
same,SPOT peptide array binding signal intensity,ScHof1,2.5
same,SPOT peptide array binding signal intensity,ScHse1,1800
same,SPOT peptide array binding signal intensity,ScLsb1,26.8
same,SPOT peptide array binding signal intensity,ScLsb2,15.5
same,SPOT peptide array binding signal intensity,ScLsb3,658
same,SPOT peptide array binding signal intensity,ScLsb4,25
same,SPOT peptide array binding signal intensity,ScMyo3,3.5
same,SPOT peptide array binding signal intensity,ScMyo5,3.5
same,SPOT peptide array binding signal intensity,ScNbp2,616
same,SPOT peptide array binding signal intensity,ScPex13,2.25
same,SPOT peptide array binding signal intensity,ScRvs167,155
same,SPOT peptide array binding signal intensity,ScSho1,1460
same,SPOT peptide array binding signal intensity,ScSla1-D1-D2,713
same,SPOT peptide array binding signal intensity,ScSla1-D3,23
same,SPOT peptide array binding signal intensity,SpAbp1-D1,794
same,SPOT peptide array binding signal intensity,SpBbc1,10
same,SPOT peptide array binding signal intensity,SpBzz1-D1,381
same,SPOT peptide array binding signal intensity,SpBzz1-D2,0.5
same,SPOT peptide array binding signal intensity,SpCyk3,69.5
same,SPOT peptide array binding signal intensity,SpHof1,357
same,SPOT peptide array binding signal intensity,SpHof1-2,80.8
same,SPOT peptide array binding signal intensity,SpHof1-3,790
same,SPOT peptide array binding signal intensity,SpHse1,766
same,SPOT peptide array binding signal intensity,SpLsb1,16.2
same,SPOT peptide array binding signal intensity,SpLsb4,553
same,SPOT peptide array binding signal intensity,SpMyo1,10.2
same,SPOT peptide array binding signal intensity,SpNbp2,716
same,SPOT peptide array binding signal intensity,SpPex13,23
same,SPOT peptide array binding signal intensity,SpRvs167,72.5
same,SPOT peptide array binding signal intensity,SpSla1-D1-D2,≤ 0
same,SPOT peptide array binding signal intensity,SpSla1-D3,41.5
